From PubChem BioAssay
FBW7 activator = activators of human E3 ligase FBW7. AID 1259310. 0.13% of 650,000 active. normalized activity (activation), % at 26.1 µM. AlphaScreen FBW7–phospho-cyclin E peptide binding, activator screen. Q969H0; in the data active = normalized activity above about 1.9%;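 note: purified mutant Fbw7 with reduced substrate affinity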
MITF inh = inhibitors of human MITF. AlphaScreen MITF homodimerization, bead proximity signal. AID 1259374. 0.91% of 650,000 active. O75030. inhibition, % at 2.6 µM; in the data active = inhibition above about 50%
Target sequence (O75030 whole entry, looked up): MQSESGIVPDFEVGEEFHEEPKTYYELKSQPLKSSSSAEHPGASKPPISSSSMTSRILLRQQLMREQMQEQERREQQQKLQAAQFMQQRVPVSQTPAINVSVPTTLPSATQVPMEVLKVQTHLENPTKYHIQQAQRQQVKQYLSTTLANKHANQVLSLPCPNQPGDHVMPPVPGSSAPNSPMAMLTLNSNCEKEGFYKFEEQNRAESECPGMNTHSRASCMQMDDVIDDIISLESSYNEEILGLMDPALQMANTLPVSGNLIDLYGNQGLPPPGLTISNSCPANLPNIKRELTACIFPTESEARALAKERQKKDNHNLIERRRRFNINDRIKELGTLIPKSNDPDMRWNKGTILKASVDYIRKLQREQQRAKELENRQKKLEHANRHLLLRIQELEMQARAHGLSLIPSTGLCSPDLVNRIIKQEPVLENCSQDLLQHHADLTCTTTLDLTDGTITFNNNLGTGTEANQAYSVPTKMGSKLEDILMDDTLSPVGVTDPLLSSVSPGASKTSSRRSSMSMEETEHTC
TEAD-YAP block = TEAD-YAP interaction inhibition; HEK-TIYL cells, TEAD-Gal4/YAP UAS-luciferase luminescence; inhibition, % at 9.12 µM; 1.4% of 640,000 active; AID 1259422; in the data active = inhibition above about 32%
GPR151 activ = activates the human receptor GPR151; activation, % at 11.2 µM; Q8TDV0; PathHunter beta-arrestin GPR151 cells, luminescence; 1% of 650,000 active; in the data active = activation above about 4.9%
Hits are given with their value; i = inactive. This is a sample that favours compounds with a hit; in the whole collection about 3.5% have one here.

SMILES | FBW7 activator | MITF inh | TEAD-YAP block | GPR151 activ
CCOc1cc(/C=C2/C(=N)N3N=C(CC)SC3=NC2=O)cc(Cl)c1OCCOc1ccc(C)cc1C | i | i | i | i
O=C(Nc1ccc2nc(-c3ccco3)c(-c3ccco3)nc2c1)N1CCCC1 | i | 94 | i | i
O=C(NC(=O)C(F)(F)F)Nc1nncs1 | i | i | i | i
c1ccc(CNc2nc(Nc3ccc4ncccc4c3)nc3c2ncn3C2CCCCC2)cc1 | i | i | i | i
COc1ccccc1NC1=C(N2CCCCC2)C(=O)c2ccccc2C1=O | i | i | 62 | i
C/C(CC(=O)NCc1ccc(Cl)cc1)=N\NC(=O)c1cccc(C)c1O | i | i | i | i
Cc1[nH]c2ccc(-c3nnc(SCC(=O)N(C(C)C)C(C)C)o3)cc2c1C | i | i | 36 | i
Cc1ccccc1CN1CCN2C(=O)[C@H](Cc3cnc[nH]3)NC(=O)[C@H]2C1 | i | i | i | i
CCC(C)NC(=O)NC(=O)CSc1nc(N)cc(N)n1 (stereo unspecified) | i | i | i | i
CC(C)Cc1ccc(S(=O)(=O)Nc2ccc3c(c2)n(C)c(=O)n3C)cc1 | i | i | 33 | i
CCC(C)n1c(SCc2ccccc2F)nc2ccsc2c1=O (stereo unspecified) | i | i | i | i
Cc1ccc(-c2nc3ccccc3s2)cc1N | i | i | 54 | i
CCN(CC)C(=O)C1CCCN(c2nc(Nc3ccc(Oc4ccccc4)cc3)c3ncn(C4CCCCC4)c3n2)C1 (stereo unspecified) | 5.4 | i | i | i
COc1ccc(OC)c(NS(=O)(=O)c2ccc(-c3ccccc3)cc2)c1 | i | i | 35 | i
O=C(c1cccs1)[C@@H]1CCCN(S(=O)(=O)c2ccc(F)cc2)C1 | i | i | i | i
COc1ccc(S(=O)(=O)N2CCN(c3ccccc3F)CC2)cc1 | i | i | i | i
CNC(=O)/C(C#N)=C\c1cc(C)n(-c2ccc(Br)cc2)c1C | i | i | 32 | i
CCOc1ccc(/C=C2\SC(=S)N(CCC(=O)O)C2=O)cc1 | i | i | i | i
Cc1nc2ccc3nc(NC(=O)c4ccco4)sc3c2s1 | 25.7 | i | i | i
CC(=O)c1c(C)[nH]c(C(=O)OCCCCN2C(=O)c3ccccc3C2=O)c1C | i | i | 53.8 | i
Cc1ccc(S(=O)(=O)N/N=C/c2ccc(I)cc2)cc1 | i | i | i | i
Cc1ccc(-n2nc3c(c2NC(=O)c2ccc4ccccc4c2)CS(=O)(=O)C3)cc1 | i | i | i | i
Cc1ccc(NC(=O)N2CCCc3ccccc32)cc1 | i | i | i | i
CC(=O)c1c(C)nn(CC(O)COc2ccc(C(=O)c3ccc(Cl)cc3)cc2)c1C (stereo unspecified) | i | i | 39.9 | i
c1cc(Oc2ncnc3sc4c(c23)CCCC4)cc(-n2cnnn2)c1 | i | i | i | i
SMILES | FBW7 activator | MITF inh | TEAD-YAP block | GPR151 activ
CC(=O)Nc1ccc(Nc2ccnc(-c3c(C)nn(C)c3C)n2)cc1 | i | i | 53.8 | i
CCCC(=O)Nc1cc(C(C)(C)C)on1 | i | i | i | i
CC1CCN(C(=O)c2cc(NC(=O)c3ccc(Cl)cc3)c(=O)n(C)c2)CC1 | i | i | i | i
Oc1ccc(CCNc2nc(Nc3ccccc3)nc3c2ncn3-c2ccsc2)cc1 | i | i | 38 | i
O=C1OCC2=C1C(c1ccc(F)cc1)c1cc3c(cc1N2)OCO3 (stereo unspecified) | i | i | 49.8 | i
O=C(O)C1Nc2ccc(OC(F)(F)F)cc2C2C=CCC12 (stereo unspecified) | i | 75 | i | i
CCC(Sc1ccc(-c2cccs2)nn1)C(=O)OC (stereo unspecified) | i | i | i | i
CCOC(=O)/C(=C/c1ccc(Br)cc1)c1nnc(N)s1 | i | i | 40 | i
CCS(=O)(=O)N1CCN(Cc2cc(OC)c(OC)cc2OC)CC1 | i | i | i | i
O=C(NCCc1ccc(O)cc1)c1cccc(Nc2ccccn2)c1 | i | i | i | i
Cc1cccc(-c2nc3s/c(=C\c4ccco4)c(=O)n3n2)c1 | i | i | i | i
O=C(/C=C/Nc1cccc(Cl)c1Cl)c1ccco1 | i | i | 53 | i
CC1CCc2c(sc3nc(SCC(=O)N4CCCC4)n(-c4ccccc4)c(=O)c23)C1 (stereo unspecified) | i | i | i | i
Cc1c(/C=N/NC(=O)CCc2ccc(S(=O)(=O)N3CCOCC3)cc2)cc(C#N)n1C | i | i | i | i
CCOC(=O)c1cnn(-c2ccccc2)c1NC(=O)CSC1=NC(=O)C(c2ccccc2)C(=O)N1 (stereo unspecified) | i | i | i | i
COc1ccc(CNC(=O)c2ccc(N3CC4CC(C3)c3cccc(=O)n3C4)c(NC(=O)c3ccccc3Br)c2)cc1 (stereo unspecified) | i | i | i | i
O=C(Nc1cccnc1Cl)c1cnn2c(C(F)(F)F)cc(-c3cccs3)nc12 | i | i | i | i
COc1cc(OC)c(S(=O)(=O)Nc2ccc3c(c2)OCCO3)cc1NC(C)=O | i | i | 34.6 | i
Cc1c(C#N)c(NC(=O)CCl)n(Cc2ccco2)c1C | i | i | 32 | i
Brc1ccc(-c2cn3c4ccccc4nc3n2CCCN2CCCCC2)cc1 | 2.2 | i | i | i
O=C(NC(Cc1c[nH]c2ccccc12)C(=O)NCc1ccccc1)c1ccccc1 (stereo unspecified) | i | i | i | i
Nc1c(C(=O)N2CCc3ccccc3C2)sc(=S)n1CCc1ccccc1 | i | i | i | i
COc1ccc(C(=O)Nc2cnc3ccccc3c2)cc1 | i | i | 84.5 | i
O=[N+]([O-])c1cc(Cl)c2oc(-c3ccc(O)cc3)nc2c1 | i | i | 54.7 | i
Cc1nn(C(=O)c2ccccc2)c(C)c1Cl | i | i | i | i
SMILES | FBW7 activator | MITF inh | TEAD-YAP block | GPR151 activ
OCCC1CCCCN1c1ccnc2c(-c3ccc(Cl)cc3)cnn12 (stereo unspecified) | i | i | 47 | i
COc1cccc(Cn2ccn(-c3cccc(Cl)c3)c(=O)c2=O)c1 | i | i | 52.7 | i
Oc1c(C(Nc2cccc(Cl)c2)c2ccccn2)ccc2cccnc12 (stereo unspecified) | i | i | 62 | i
O=C1CSc2ccc(C(=O)N3CCN(c4cccc(Cl)c4)CC3)cc2N1 | i | i | 56 | i
O=C(O)C1Nc2c(F)cccc2C2C=CCC12 (stereo unspecified) | i | 78.2 | i | i
Cc1ccccc1NCC1OCc2ccccc2CO1 | i | i | i | i
CN(C)CCOc1cc(-c2cn[nH]c2)cc2sc(C3COc4ccccc4C3)nc12 (stereo unspecified) | i | i | i | i
Cc1ccccc1CCNCc1c(C(=O)O)n(Cc2ccc(Cl)cc2)c2ccccc12 | i | i | i | i
COc1ccc(Nc2nc(N3CCCC3)nc3[nH]ncc23)cc1 | i | i | 48 | i
O=C(NNc1ncnc2c1cnn2-c1ccc(Cl)cc1)c1cccs1 | i | i | 57.3 | i
COc1ccc(CNC(=O)c2cnn3c2NC(c2ccc(OC)cc2)CC3C(F)(F)F)cc1 (stereo unspecified) | i | i | i | i
